Drawing on PubChem BioAssay (Tox21), this text covers Potency and outcome for 10 compounds.

Experiment [1] is described as follows: qHTS assay to identify small molecule antagonists of the retinoid acid receptor (RAR) signaling pathway - cell viability counter screen (AID 1159551). Note: nearly all actives have a fitted effect of over 35% in size. Note: potency is the fitted concentration of half-maximal effect. The essentials: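 C3RL4 cells were seeded overnight at 37 C, then treated with compounds plus 1 uM (final) retinol for 6 h at 37 C. Viability was read as ATP by CellTiter-Glo luminescence after 30 min at room temperature.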
On the technique in general: qHTS replaces the single test concentration by a dilution series.

The nature of experiment [2]: qHTS assay to identify small molecule antagonists of the retinoic acid receptor (RAR) signaling pathway (AID 1159552; note: nearly all actives have a fitted effect of over 50% in size; note: potency is the fitted concentration of half-maximal effect). The procedure, abridged: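 Luminescent RARE reporter read-out in C3RL4 cells: 6 hr co-treatment at 37 C of test compounds with retinol at 1 uM final. Cells plated overnight beforehand; luciferase reagent incubated 30 min at room temperature before reading.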

The nature of experiment [3]: qHTS assay to identify small molecule antagonists of the estrogen related receptor (ERR) signaling pathway from Tox21 library - cell viability counter screen (AID 1224834). Note: nearly all actives have a fitted effect of over 30% in size. Note: potency is the fitted concentration of half-maximal effect. The procedure, abridged:
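ERR reporter cells were plated 6 h before compound addition, then exposed to test compounds in DMSO for 17.5 h at 37 C. Viability was read as CellTiter-Fluor fluorescence after a 30-minute incubation at 37 C.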

Experiment [4] has as its target Luciferin 4-monooxygenase (Photinus pyralis) (UniProt P08659). As to the kind of experiment: qHTS assay to identify small molecule inhibitors of firefly luciferase (AID 1224835). Note: nearly all actives have a fitted effect of over 25% in size. Note: potency is the fitted concentration of half-maximal effect. The procedure, abridged: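 Quantitative HTS format; KM concentrations of both substrates. Purified P. pyralis FLuc activity quantified from luminescence images.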
A short description of experiment [5]: qHTS assay to identify small molecule agonists of the constitutive androstane receptor (CAR) signaling pathway - cell viability counter screen (AID 1224836). Note: nearly all actives have a fitted effect of over 45% in size. Note: potency is the fitted concentration of half-maximal effect. The essentials:
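Cell viability multiplexed with the CAR agonist screen: CellTiter-Fluor fluorescence after 23 hr at 37 C. HepG2-CYP2B6-hCAR cells got compounds at 15 concentrations with PK11195 at 0.75 uM final.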

Experiment [6] concerns the target Nuclear receptor subfamily 1 group I member 3 (Homo sapiens) (UniProt Q14994). As to the kind of experiment: qHTS assay to identify small molecule agonists of the constitutive androstane receptor (CAR) signaling pathway (AID 1224839). For activation: series mostly up to about 92 µM. Note: nearly all actives have a fitted effect of over 15% in size. Note: potency is the fitted concentration of half-maximal effect. The essentials: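 Luminescent ONE-Glo read-out after 24 hr, 37 C exposure of double-stable HepG2-CYP2B6-hCAR reporter cells to a 15-point compound series, in the presence of 0.75 uM PK11195 (final).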

Experiment [7] in a line: qHTS assay to identify small molecule antagonists of the estrogen related receptor signaling pathway with the pleiotropic PPARgamma coactivator (PGC) from Tox21 10K library - cell viability counter screen (AID 1224840; active = well fitted cell-killing curve with a large enough effect in the repeat runs, not every such curve was filed as active; note: nearly all actives have a fitted effect of over 40% in size; note: potency is the fitted concentration of half-maximal effect). The procedure, abridged:
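PGC/ERR cells were seeded at 2,000 cells/well and left 6 hours at 37 C/5% CO2 before pin-tool addition of compounds in DMSO. After 17.5 hours at 37 C, CellTiter-Fluor was added and fluorescence read 30 minutes later.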

The nature of experiment [8]: qHTS assay to identify small molecule agonists of the estrogen related receptor signaling pathway with the pleiotropic PPARgamma coactivator (PGC) from Tox21 10K library (AID 1224842). Note: nearly all actives have a fitted effect of over 15% in size. The procedure, abridged:
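PGC/ERR reporter cells (NTP line) were seeded 2,000 per well, rested 6 h at 37 C/5% CO2, then pin-dosed with compounds in DMSO for 18 h at 37 C; luciferase read by One-Glo luminescence after 30 min at room temperature.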

For experiment [9], the target named is Thyrotropin receptor (Homo sapiens) (UniProt P16473). The experiment in a line: qHTS assay to identify small molecule agonists of the thyroid stimulating hormone receptor (TSHR) signaling pathway (AID 1224843; calls by dose curve; note: nearly all actives have a fitted effect of over 45% in size). The procedure, abridged: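 Cell line HEK293 with TSHR; density 800/well. Exposure 30 min RT. Readout HTRF cAMP (cAMP-d2/anti-cAMP-cryptate), 1 h RT before reading.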

Experiment [10] is described as follows: qHTS assay to identify small molecule agonists of the hypoxia (HIF-1) signaling pathway - cell viability counter screen (AID 1224844; calls by dose curve; note: nearly all actives have a fitted effect of over 50% in size; note: potency is the fitted concentration of half-maximal effect). The procedure, abridged:
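HRE-bla ME-180 cells in medium with 0.5% dialyzed FBS were preincubated 5 hrs at 37C, exposed to compounds for 17 hrs, then viability was read as CellTiter-Glo luminescence after 30 min at room temperature, in the reporter wells.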

Experiment [11] in a line: qHTS assay to identify small molecule agonists of H2AX (AID 1224845; active = well fitted activation curve with a large enough effect in the signal ratio in the repeat runs, not every such curve was filed as active; the % refers to the signal ratio; note: potency is the fitted concentration of half-maximal effect). The procedure, abridged: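 Wild-type CHO-K1 cells plated overnight, then exposed 3 hr at 37C to compounds at 15 concentrations (0.76% DMSO). Lysed, then HTRF anti-pH2AX(S139)-cryptate/anti-H2AX-d2 detection after 24 hr at room temperature; emissions 665 and 620 nm.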
Experiment [12] can be described thus: qHTS assay to identify small molecule antagonists of the constitutive androstane receptor (CAR) signaling pathway - cell viability counter screen (AID 1224837). Note: series mostly up to about 92 µM; nearly all actives have a fitted effect of over 45% in size. The essentials:
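HepG2 cells stably expressing hCAR and a CYP2B6-2.2kb reporter were plated and pre-incubated 4 hr at 37 C/5% CO2, then given compounds at 15 concentrations plus 50 nM CITCO (final). After 23 hr, viability was read by CellTiter-Fluor fluorescence.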

The target in experiment [13] is Nuclear receptor subfamily 1 group I member 3 (Homo sapiens) (UniProt Q14994). As to the kind of experiment: qHTS assay to identify small molecule antagonists of the constitutive androstane receptor (CAR) signaling pathway (AID 1224838). Note: nearly all actives have a fitted effect of over 40% in size. Note: potency is the fitted concentration of half-maximal effect. The procedure, abridged: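 HepG2 cells stably co-transfected with hCAR and a CYP2B6-2.2kb luciferase reporter were seeded 4 h before compound addition at 15 concentrations. Cells were stimulated with 50 nM CITCO (final) for 24 h at 37 C; luciferase luminescence was then read.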

Experiment [14] is described as follows: qHTS assay to identify small molecule antagonists of the estrogen related receptor signaling pathway with the pleiotropic PPARgamma coactivator (PGC) from Tox21 10K library (AID 1224841; call rule not given here; note: series mostly up to about 92 µM; actives are mostly falling curves and most rising ones were filed inactive; nearly all actives have a fitted effect of over 50% in size). The procedure, abridged: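 PGC/ERR reporter cells were seeded at 2,000 cells/well and held 6 hours at 37 C/5% CO2 before pin-tool addition of compounds in DMSO. After 18 hours at 37 C, One-Glo was added and luminescence read after 30 minutes at room temperature.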

Experiment [15] can be described thus: qHTS assay to identify small molecule agonists of the retinoic acid receptor (RAR) signaling pathway (AID 1159553). The procedure, abridged:
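C3RL4 cells carrying a RARE luciferase reporter were plated overnight at 37 C, then exposed to compounds in DMSO for 6 hr at 37 C and 5% CO2. Luminescence was read 30 min after luciferase reagent addition at room temperature.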

Experiment [16] in a line: qHTS assay to identify small molecule antagonists of the estrogen related receptor (ERR) signaling pathway - cell viability counter screen (AID 1224818).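 Note: series mostly up to about 46 µM; viability measured after 17.5 h of compound exposure.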 The procedure, abridged: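 ERR reporter cells plated 6 h at 37 C/5% CO2, then compounds in DMSO pin-transferred and incubated 17.5 h at 37 C. Viability read as CellTiter-Fluor fluorescence after 30 min at 37 C.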
Experiment [17] in a line: qHTS assay to identify small molecule antagonists of the estrogen related receptor (ERR) signaling pathway (AID 1224819;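 note: luminescence from an ERR-driven luciferase reporter measured with One-Glo reagent; series mostly up to about 46 µM; nearly all actives have a fitted effect of over 50% in size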). The procedure, abridged: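 ERR reporter cells were plated at 2,000 cells/well and left 6 h at 37 C/5% CO2 before pin-tool transfer of compounds in DMSO. After 18 h at 37 C, One-Glo was added and luminescence was read 30 min later at room temperature.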

Experiment [18] can be described thus: qHTS assay to identify small molecule agonists of the estrogen related receptor (ERR) signaling pathway (AID 1224820). The essentials:
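Cells: ERR line from NTP, 2,000/well. Pre-incubation 6 h, 37 C/5% CO2. Compound (DMSO) pin transfer, 18 h 37 C. One-Glo, 30 min RT, luminescence.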

Experiment [19] relates to estrogen-related receptor alpha (ERRalpha) with PGC-1alpha coactivator, human. The experiment in a line: qHTS assay to identify small molecule antagonists of the estrogen related receptor signaling pathway with the pleiotropic PPARgamma coactivator (PGC) (AID 1224821; calls by dose curve). The essentials: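 Luminescent read-out (One-Glo, 30 min at room temperature) following 18 h treatment of PGC/ERR cells at 37 C with compounds delivered in DMSO. Cells had settled 6 h at 37 C/5% CO2 before dosing.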

The nature of experiment [20]: qHTS assay to identify small molecule agonists of the estrogen related receptor signaling pathway with the pleiotropic PPARgamma coactivator (PGC) (AID 1224823). The procedure, abridged: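 Steps: plate PGC/ERR cells at 2,000 cells/well; incubate 6 h, 37 C/5% CO2; pin-transfer compounds (DMSO); incubate 18 h, 37 C; add One-Glo; 30 min RT; read luminescence.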

Molecules are shown by their SMILES. “And” between values parts separate entries of the source, which are not always exact repeats. Equal entries are not always repeated. Inconclusive results are not listed. The source made the active and inactive calls. Unless noted, calls come from the whole dose curve; as a rule, active = well fitted curve in the direction sought with a large enough effect in the repeat runs; inconclusive = weak or mixed curves; inactive = no such curve, though single readings can be large; an effect the other way counts as inactive or inconclusive.

Sequence of Nuclear receptor subfamily 1 group I member 3 (Homo sapiens) (Q14994 whole entry, looked up): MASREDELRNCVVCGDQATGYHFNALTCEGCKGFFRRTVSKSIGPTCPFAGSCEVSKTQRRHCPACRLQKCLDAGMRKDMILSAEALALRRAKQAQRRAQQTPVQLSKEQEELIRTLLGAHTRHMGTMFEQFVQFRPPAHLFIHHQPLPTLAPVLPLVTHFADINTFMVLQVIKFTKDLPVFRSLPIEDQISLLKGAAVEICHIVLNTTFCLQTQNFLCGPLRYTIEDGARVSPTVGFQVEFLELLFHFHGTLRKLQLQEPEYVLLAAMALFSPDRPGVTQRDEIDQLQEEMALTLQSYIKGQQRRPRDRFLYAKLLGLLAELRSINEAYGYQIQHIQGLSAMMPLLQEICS
Sequence of Thyrotropin receptor (Homo sapiens) (P16473 whole entry, looked up): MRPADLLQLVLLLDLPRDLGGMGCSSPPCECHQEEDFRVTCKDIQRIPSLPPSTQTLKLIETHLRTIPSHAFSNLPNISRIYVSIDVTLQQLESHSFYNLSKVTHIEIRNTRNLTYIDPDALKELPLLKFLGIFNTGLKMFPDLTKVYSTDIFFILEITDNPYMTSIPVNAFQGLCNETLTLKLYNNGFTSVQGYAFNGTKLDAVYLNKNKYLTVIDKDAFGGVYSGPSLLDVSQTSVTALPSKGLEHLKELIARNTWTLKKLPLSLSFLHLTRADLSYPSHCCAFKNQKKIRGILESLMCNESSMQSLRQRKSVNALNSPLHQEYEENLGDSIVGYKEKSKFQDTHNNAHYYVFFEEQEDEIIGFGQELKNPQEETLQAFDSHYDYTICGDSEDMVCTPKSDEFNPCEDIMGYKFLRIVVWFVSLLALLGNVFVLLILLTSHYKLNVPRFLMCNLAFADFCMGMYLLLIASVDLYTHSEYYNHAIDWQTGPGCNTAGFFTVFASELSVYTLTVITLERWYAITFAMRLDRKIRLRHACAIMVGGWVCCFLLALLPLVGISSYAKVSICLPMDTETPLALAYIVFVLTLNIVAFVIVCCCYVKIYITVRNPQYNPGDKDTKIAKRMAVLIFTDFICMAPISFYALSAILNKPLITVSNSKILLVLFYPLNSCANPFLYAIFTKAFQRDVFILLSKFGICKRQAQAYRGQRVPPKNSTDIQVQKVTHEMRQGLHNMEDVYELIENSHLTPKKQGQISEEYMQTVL
Sequence of Luciferin 4-monooxygenase (Photinus pyralis) (P08659 whole entry, looked up): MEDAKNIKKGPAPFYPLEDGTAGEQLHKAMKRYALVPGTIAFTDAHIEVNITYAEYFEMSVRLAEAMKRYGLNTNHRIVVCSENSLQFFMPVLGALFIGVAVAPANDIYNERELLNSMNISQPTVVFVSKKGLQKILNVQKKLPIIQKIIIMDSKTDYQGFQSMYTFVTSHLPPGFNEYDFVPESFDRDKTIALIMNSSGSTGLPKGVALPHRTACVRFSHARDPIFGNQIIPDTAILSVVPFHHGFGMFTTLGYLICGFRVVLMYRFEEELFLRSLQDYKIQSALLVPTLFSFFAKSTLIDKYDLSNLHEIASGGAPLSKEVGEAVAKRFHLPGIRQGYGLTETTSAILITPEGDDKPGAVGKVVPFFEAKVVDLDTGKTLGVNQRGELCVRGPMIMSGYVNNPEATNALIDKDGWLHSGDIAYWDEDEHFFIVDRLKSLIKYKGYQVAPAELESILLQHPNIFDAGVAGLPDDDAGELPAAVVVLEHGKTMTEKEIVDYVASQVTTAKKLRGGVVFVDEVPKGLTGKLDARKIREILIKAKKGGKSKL

On to `CC(C)CBr`, for which the Potency entry in experiment [1], in experiment [2], in experiment [3], in [4], in [5] and in experiment [6] was “inactive” each time. In addition, the Potency entry in [7], in experiment [8], in experiment [9], in experiment [10] and in [11] was “inactive” each time.

As to `COCC(=O)N(c1c(C)cccc1C)[C@H](C)C(=O)OC`, the Potency entry in experiment [1], in [2], in experiment [3], in [4], in experiment [5] and in experiment [12] was “inactive” throughout. In addition, the Potency entry in [13], in [6], in experiment [7], in [8], in experiment [9] and in [10] was “inactive” throughout. Also, in experiment [11], the Potency entry was “inactive”.

Regarding `N#CSCSC#N`, the Potency in [1] is 27.9 µM (active) and 30.3 µM (active); in experiment [2], 24.9 µM (active); in experiment [3] it was 62.5 µM (active) and 60.5 µM (active); in [5], 44.2 µM (active) and 48.1 µM (active); in experiment [13], 19.8 µM (active) and 24.1 µM (active); in experiment [7], 55.7 µM (active) and 53.9 µM (active). The Potency in [10] is 17.8 µM (active) and 8.62 µM (active); in experiment [11], 15.8 µM (active). The Potency entry in experiment [4], in experiment [6] and in [8] was “inactive” in each case.

Regarding `Fc1ccc(Oc2ccnc3cc(Cl)cc(Cl)c23)cc1`, the Potency result in experiment [1], in experiment [2], in experiment [3], in experiment [5], in experiment [12] and in experiment [7] was “inactive” in each case. Also, the Potency result in experiment [11] was “inactive”. Moreover, the Potency in experiment [4] was 35.6 µM (active); in [6] it was 27.3 µM (active).

With `N#CCCO`, the Potency entry in experiment [1], in [2], in [3], in experiment [4], in experiment [5] and in [12] was “inactive” in each case. In addition, the Potency entry in [7], in experiment [10] and in experiment [11] was “inactive” in each case.

On to `Cc1ccc(CCl)cc1`, for which the Potency entry in [1], in experiment [2], in experiment [4], in experiment [5], in experiment [12] and in experiment [13] was “inactive” in each case. In addition, the Potency result in experiment [6], in [7], in experiment [14], in experiment [8], in [9] and in [10] was “inactive” each time.

Regarding `N#C/C=C/c1ccccc1`, the Potency entry in experiment [1], in [2], in experiment [4], in experiment [5], in experiment [12] and in experiment [13] was “inactive” in each case. Moreover, the Potency result in [6], in experiment [7] and in experiment [10] was “inactive” in each case.

Take `COP(=O)(CCC(=O)NCO)OC`: the Potency result in experiment [1], in experiment [2], in [4], in experiment [5], in experiment [12] and in experiment [6] was “inactive” in each case. The Potency entry in [7], in experiment [8], in experiment [9], in experiment [10] and in [11] was “inactive” in each case.

Consider `O=[N+]([O-])c1cc([N+](=O)[O-])c2ccccc2c1`, for which the Potency entry in experiment [1], in experiment [15], in experiment [17], in experiment [19], in experiment [3] and in experiment [4] was “inactive” each time. Further, the Potency entry in experiment [5], in [12], in [13], in [7], in experiment [8] and in experiment [9] was “inactive” each time. Further, the Potency entry in experiment [11] is “inactive”. In addition, the compound was classed as inactive in experiment [16], in experiment [18] and in experiment [20]. Also, in experiment [6], the Potency was 24.3 µM (active).

Take `Nc1c(Oc2ccccc2)cc(O)c2c1C(=O)c1ccccc1C2=O`: the Potency result in [1], in [2], in experiment [5], in [12], in experiment [13] and in experiment [7] was “inactive” throughout. Also, the Potency result in experiment [10] and in [11] was “inactive” in each case. Besides, the Potency in experiment [4] is 3.09 µM (active); in experiment [6], 6.68 µM (active).
